Data published in PubChem BioAssay AID651626 (National Center for Advancing Translational Sciences (NCATS), 2012).
The source made the active and inactive calls.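 Rule for the calls: active = inhibition of at least 60% at 114 µM in the USP2 gel assay; inconclusive = inhibition from 30% up to under 60% at 114 µM; inactive = inhibition under 30% at 114 µM.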

Each compound was assayed against Ubiquitin carboxyl-terminal hydrolase 2 (Homo sapiens) (UniProt O75604) (assay: Inhibitors of USP1/UAF1: SAR in USP2 diubiquitin SDS-PAGE gel assay). Details: USP2 K63 diubiquitin cleavage, SDS-PAGE gel densitometry; series mostly up to 114 µM; inhibition: at the top concentration.
From the text: Deubiquitinating enzymes (DUBs) are a class of enzymes that can cleave isopeptide bond formed between the C-terminal carboxylate of ubiquitin and a lysine side-chain amino group on the target protein. Among them, ubiquitin specific proteases (USPs) constitute the largest DUB family. Human USPs are emerging as promising targets for pharmacological intervention because of their connection to a number of human diseases, including prostate, colon and breast cancer (1, 2), pediatric acute lymphoblastic leukemia (3), and familial cylindromatosis (4). The advantage of inhibiting USPs lies in the potential specificity of therapeutic intervention that can lead to better efficacy and reduce nonspecific side effects. In a collaboration between the University of Delaware and the NIH Chemical Genomics Center, a high-throughput screen assay was developed to screen for USP1/UAF1 inhibitors (5). […]
The inhibition assay contains 20 nM USP2, 2 microM K63 linked diubiquitin, and inhibitors at varied concentrations (0.08 microM - 114 microM). […] The intensity of the individual diubiquitin and monoubiquitin band was quantified using Quantity One 4.3.1 (Biorad, Hercules, CA). The percentage of the conversion was determined and used to calculate the reaction rate. […]

Ubiquitin carboxyl-terminal hydrolase 2 (Homo sapiens), sequence (O75604 whole entry, looked up): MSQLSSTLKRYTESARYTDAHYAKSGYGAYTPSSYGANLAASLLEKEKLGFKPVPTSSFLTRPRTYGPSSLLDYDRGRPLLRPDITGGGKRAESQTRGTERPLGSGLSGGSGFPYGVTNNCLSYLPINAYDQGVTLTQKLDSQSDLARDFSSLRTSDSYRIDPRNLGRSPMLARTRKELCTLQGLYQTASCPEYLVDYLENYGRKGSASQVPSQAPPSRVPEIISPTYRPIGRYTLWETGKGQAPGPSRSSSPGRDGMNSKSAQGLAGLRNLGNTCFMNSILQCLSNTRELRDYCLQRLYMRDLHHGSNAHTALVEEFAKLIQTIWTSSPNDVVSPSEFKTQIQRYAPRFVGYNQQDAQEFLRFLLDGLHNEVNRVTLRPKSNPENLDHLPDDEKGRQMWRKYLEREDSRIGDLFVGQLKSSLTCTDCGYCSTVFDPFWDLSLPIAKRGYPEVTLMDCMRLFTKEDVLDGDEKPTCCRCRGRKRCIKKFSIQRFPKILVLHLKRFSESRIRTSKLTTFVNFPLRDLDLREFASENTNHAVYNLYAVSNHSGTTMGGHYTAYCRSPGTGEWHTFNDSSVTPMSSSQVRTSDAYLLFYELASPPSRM

Compound | inhibition
Cc1cnc(-c2ccccc2C(C)C)nc1NCc1ccc(-n2ccnn2)cc1 | 8% (inactive)
